# Results taken from the supplement of paper PMC8728848.
# Only a selection was taken, and the strongest signals are over-represented in it overall.
# B1: Epf (Streptococcus pyogenes) (protein)
# chain: GDHGPEFNGVMVVKAAEAEELPDDLMNFKGTWEVSADGSSGRFFSKGATDSYVFHLIPAKDVKKPGWREHNEVKDSYIKIDKQSIAARYKTSTTAPYSVAFKVNTKSLIKDHDYKITFEQGQIASGITVDYRIGSAFNKTTDDSFKISDESKYASNVKIEGEEQGFKQREQGDKTISFRTLKEGPMSLVLLSKVEKKPQGDLDVEFKNLKIIDVTNPSQLDKGVAYVGNKNVQLTLKSDDGRTNFEGDEISLFNSRGELLQTVTVTKDQQNPISITLSEDQAKSLKNKEKLKVSIKQKQSKKTSKDFFFEVGIDPKVEAKQKEKLLELDKVKKQIEDSINGDAWLPEKPVDLQGDHGLSAWSHPQFEK
# Experiments:
# Assay in all cases: glycan array binding signal (z-score within array); higher = stronger binding
# Settings in all cases: glycan notation: IUPAC condensed, linker removed
# [1] = biological target: Fuc(a1-2)Gal(b1-3)GalNAc(a1-3)[Fuc(a1-2)]Gal(b1-4)Glc
# In short: (§1)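 Negative Z-scores can be read as non-binding. The Z-score is calculated within each array and then averaged across arrays of one protein sequence at different concentrations or buffers and across linkers. Arrays, 3228 in all, were curated from the Consortium for Functional Glycomics database and kept only where the protein sequence was available.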
# Fuc(a1-2)Gal(b1-3)GlcNAc = biological target: Fuc(a1-2)Gal(b1-3)GlcNAc
# In short: as §1
# [2] = biological target: Fuc(a1-2)Gal(b1-3)GlcNAc(b1-3)[Neu5Ac(a2-6)Gal(b1-4)GlcNAc(b1-6)]Gal(b1-4)Glc
# In short: as §1
# [3] = biological target: Fuc(a1-2)Gal(b1-3)[Fuc(a1-4)]GlcNAc(b1-3)[Fuc(a1-3)[Gal(b1-4)]GlcNAc(b1-6)]Gal(b1-4)Glc
# In short: as §1
# [4] = biological target: Fuc(a1-2)Gal(b1-4)GlcNAc(b1-2)Man
# In short: as §1
# [5] = biological target: Fuc(a1-2)Gal(b1-4)GlcNAc(b1-2)[Fuc(a1-2)Gal(b1-4)GlcNAc(b1-4)]Man(a1-3)[Fuc(a1-2)Gal(b1-4)GlcNAc(b1-2)Man(a1-6)]Man(b1-4)GlcNAc(b1-4)GlcNAc
# In short: as §1
# [6] = biological target: Fuc(a1-2)Gal(b1-4)GlcNAc(b1-3)[Fuc(a1-3)[Gal(b1-4)]GlcNAc(b1-6)]Gal(b1-4)Glc
# In short: as §1
# [7] = biological target: Fuc(a1-2)[GalNAc(a1-3)]Gal(b1-4)GlcNAc(b1-6)GalNAc
# In short: as §1
# [8] = biological target: Fuc(a1-3)[Gal(b1-4)]GlcNAc(b1-2)Man(a1-3)[Fuc(a1-3)[Gal(b1-4)]GlcNAc(b1-2)Man(a1-6)]Man(b1-4)GlcNAc(b1-4)[Fuc(a1-6)]GlcNAc
# In short: as §1
# [9] = biological target: Fuc(a1-3)[Gal(b1-4)]GlcNAc(b1-6)[Gal(b1-3)GlcNAc(b1-3)]Gal(b1-4)Glc
# In short: as §1
# [10] = biological target: Fuc(a1-3)[GalNAc(b1-4)]GlcNAc
# In short: as §1
# Fuc(a1-4)GlcNAc = biological target: Fuc(a1-4)GlcNAc
# In short: as §1
# [11] = biological target: Gal(a1-3)Gal(b1-4)GlcNAc(b1-6)GalNAc
# In short: as §1
# Gal(a1-3)GalNAc = biological target: Gal(a1-3)GalNAc
# In short: as §1
# [12] = biological target: Gal(b1-3)GalNAc(b1-4)Gal(b1-4)Glc
# In short: as §1
# [13] = biological target: Gal(b1-3)GlcNAc(b1-3)Gal(b1-4)GlcNAc(b1-6)[Gal(b1-3)GlcNAc(b1-3)]Gal(b1-4)Glc
# In short: as §1
# [14] = biological target: Gal(b1-3)GlcNAc(b1-3)Gal(b1-4)[Fuc(a1-3)]GlcNAc(b1-6)[Gal(b1-3)GlcNAc(b1-3)]Gal(b1-4)Glc
# In short: as §1
# [15] = biological target: Gal(b1-3)[GlcNAc(b1-6)]GalNAc
# In short: as §1
# [16] = biological target: Gal(b1-4)GlcNAc(b1-2)[Gal(b1-4)GlcNAc(b1-6)]Man(a1-6)[GlcNAc(b1-4)][Gal(b1-4)GlcNAc(b1-2)Man(a1-3)]Man(b1-4)GlcNAc(b1-4)GlcNAc
# In short: as §1
# [17] = biological target: Gal(b1-4)GlcNAc(b1-3)Gal(b1-4)Glc
# In short: as §1
# [18] = biological target: Gal(b1-4)GlcNAc(b1-3)Gal(b1-4)GlcNAc(b1-3)Gal(b1-4)GlcNAc(b1-3)Gal(b1-4)GlcNAc(b1-3)Gal(b1-4)GlcNAc(b1-2)Man(a1-3)[Gal(b1-4)GlcNAc(b1-3)Gal(b1-4)GlcNAc(b1-3)Gal(b1-4)GlcNAc(b1-3)Gal(b1-4)GlcNAc(b1-3)Gal(b1-4)GlcNAc(b1-2)Man(a1-6)]Man(b1-4)GlcNAc(b1-4)GlcNAc
# In short: as §1
# [19] = biological target: Gal(b1-4)GlcNAc(b1-3)Gal(b1-4)[Fuc(a1-3)]GlcNAc(b1-3)Gal(b1-4)[Fuc(a1-3)]GlcNAc
# In short: as §1
# [20] = biological target: Gal(b1-4)GlcNAc(b1-6)Gal(b1-4)GlcNAc
# In short: as §1
# Gal3S(b1-4)Glc = biological target: Gal3S(b1-4)Glc
# In short: as §1
# [21] = biological target: Gal3S(b1-4)[Fuc(a1-3)]GlcNAc
# In short: as §1
# Gal6S(b1-4)GlcNAc6S = biological target: Gal6S(b1-4)GlcNAc6S
# In short: as §1
# [22] = biological target: Glc(a1-6)Glc(a1-6)Glc(a1-6)Glc
# In short: as §1
# [23] = biological target: GlcNAc(b1-3)Gal(b1-4)GlcNAc(b1-2)Man(a1-3)[GlcNAc(b1-3)Gal(b1-4)GlcNAc(b1-2)Man(a1-6)]Man(b1-4)GlcNAc(b1-4)GlcNAc
# In short: as §1
# [24] = biological target: GlcNAc(b1-3)Gal(b1-4)GlcNAc(b1-3)Gal(b1-4)GlcNAc
# In short: as §1
# [25] = biological target: GlcNAc(b1-3)Gal(b1-4)GlcNAc(b1-3)Gal(b1-4)GlcNAc(b1-2)[GlcNAc(b1-3)Gal(b1-4)GlcNAc(b1-3)Gal(b1-4)GlcNAc(b1-6)]Man(a1-6)[GlcNAc(b1-3)Gal(b1-4)GlcNAc(b1-3)Gal(b1-4)GlcNAc(b1-2)Man(a1-3)]Man(b1-4)GlcNAc(b1-4)[Fuc(a1-6)]GlcNAc
# In short: as §1
# [26] = biological target: GlcNAc(b1-3)Gal(b1-4)GlcNAc(b1-3)Gal(b1-4)GlcNAc(b1-3)Gal(b1-4)GlcNAc(b1-2)Man(a1-3)[GlcNAc(b1-3)Gal(b1-4)GlcNAc(b1-3)Gal(b1-4)GlcNAc(b1-3)Gal(b1-4)GlcNAc(b1-2)Man(a1-6)]Man(b1-4)GlcNAc(b1-4)[Fuc(a1-6)]GlcNAc
# In short: as §1
# [27] = biological target: GlcNAc(b1-3)Gal(b1-4)GlcNAc(b1-3)Gal(b1-4)GlcNAc(b1-3)Gal(b1-4)GlcNAc(b1-2)[GlcNAc(b1-3)Gal(b1-4)GlcNAc(b1-3)Gal(b1-4)GlcNAc(b1-3)Gal(b1-4)GlcNAc(b1-6)]Man(a1-6)[GlcNAc(b1-3)Gal(b1-4)GlcNAc(b1-3)Gal(b1-4)GlcNAc(b1-3)Gal(b1-4)GlcNAc(b1-2)Man(a1-3)]Man(b1-4)GlcNAc(b1-4)[Fuc(a1-6)]GlcNAc
# In short: as §1
# GlcNAc(b1-4)GlcNAc = biological target: GlcNAc(b1-4)GlcNAc
# In short: as §1
# [28] = biological target: GlcNAc(b1-4)[GlcNAc(b1-6)]GalNAc
# In short: as §1
# [29] = biological target: GlcNAc(b1-6)Gal(b1-4)GlcNAc
# In short: as §1
# [30] = biological target: Man(a1-2)Man(a1-2)Man(a1-6)[Man(a1-3)]Man
# In short: as §1
# [31] = biological target: Man(a1-3)[Man(a1-6)]Man(b1-4)GlcNAc(b1-4)GlcNAc
# In short: as §1
# Man(b1-4)GlcNAc = biological target: Man(b1-4)GlcNAc
# In short: as §1
# Neu5Ac(a2-3)Gal = biological target: Neu5Ac(a2-3)Gal
# In short: as §1
# [32] = biological target: Neu5Ac(a2-3)Gal(b1-3)GalNAc6S
# In short: as §1
# [33] = biological target: Neu5Ac(a2-3)Gal(b1-3)GlcNAc(b1-3)Gal(b1-4)GlcNAc
# In short: as §1
# [34] = biological target: Neu5Ac(a2-3)Gal(b1-4)GlcNAc(b1-2)Man(a1-3)[Neu5Ac(a2-6)Gal(b1-4)GlcNAc(b1-2)Man(a1-6)]Man(b1-4)GlcNAc(b1-4)GlcNAc
# In short: as §1
# [35] = biological target: Neu5Ac(a2-3)Gal(b1-4)GlcNAc(b1-3)Gal(b1-4)GlcNAc(b1-2)Man(a1-3)[Neu5Ac(a2-3)Gal(b1-4)GlcNAc(b1-3)Gal(b1-4)GlcNAc(b1-2)Man(a1-6)]Man(b1-4)GlcNAc(b1-4)GlcNAc
# In short: as §1
# [36] = biological target: Neu5Ac(a2-3)Gal(b1-4)[Fuc(a1-3)]GlcNAc(b1-2)Man
# In short: as §1
# Neu5Ac(a2-8)Neu5Ac = biological target: Neu5Ac(a2-8)Neu5Ac
# In short: as §1
# [37] = biological target: Neu5Ac(a2-8)Neu5Ac(a2-8)Neu5Ac
# In short: as §1
# [38] = biological target: Neu5Gc(a2-3)Gal(b1-4)GlcNAc
# In short: as §1
binder,measurement,setting,value
B1,glycan array binding signal (z-score),[1],-0.202
same,glycan array binding signal (z-score),Fuc(a1-2)Gal(b1-3)GlcNAc,-0.175
same,glycan array binding signal (z-score),[2],0.514
same,glycan array binding signal (z-score),[3],3.33
same,glycan array binding signal (z-score),[4],0.654
same,glycan array binding signal (z-score),[5],-0.184
same,glycan array binding signal (z-score),[6],2.21
same,glycan array binding signal (z-score),[7],-0.052
same,glycan array binding signal (z-score),[8],-0.996
same,glycan array binding signal (z-score),[9],-2.21
same,glycan array binding signal (z-score),[10],2.73
same,glycan array binding signal (z-score),Fuc(a1-4)GlcNAc,-0.354
same,glycan array binding signal (z-score),[11],-1.75
same,glycan array binding signal (z-score),Gal(a1-3)GalNAc,0.627
same,glycan array binding signal (z-score),[12],-0.182
same,glycan array binding signal (z-score),[13],2.25
same,glycan array binding signal (z-score),[14],3.16
same,glycan array binding signal (z-score),[15],0.807
same,glycan array binding signal (z-score),[16],3.4
same,glycan array binding signal (z-score),[17],-1.14
same,glycan array binding signal (z-score),[18],2.53
same,glycan array binding signal (z-score),[19],-1.31
same,glycan array binding signal (z-score),[20],-0.547
same,glycan array binding signal (z-score),Gal3S(b1-4)Glc,1.73
same,glycan array binding signal (z-score),[21],1
same,glycan array binding signal (z-score),Gal6S(b1-4)GlcNAc6S,2.34
same,glycan array binding signal (z-score),[22],0
same,glycan array binding signal (z-score),[23],-0.562
same,glycan array binding signal (z-score),[24],0.659
same,glycan array binding signal (z-score),[25],0.082
same,glycan array binding signal (z-score),[26],2.18
same,glycan array binding signal (z-score),[27],2.85
same,glycan array binding signal (z-score),GlcNAc(b1-4)GlcNAc,-1.32
same,glycan array binding signal (z-score),[28],3.11
same,glycan array binding signal (z-score),[29],-0.433
same,glycan array binding signal (z-score),[30],1.01
same,glycan array binding signal (z-score),[31],0.659
same,glycan array binding signal (z-score),Man(b1-4)GlcNAc,-0.471
same,glycan array binding signal (z-score),Neu5Ac(a2-3)Gal,-0.169
same,glycan array binding signal (z-score),[32],1.65
same,glycan array binding signal (z-score),[33],-1.25
same,glycan array binding signal (z-score),[34],-0.643
same,glycan array binding signal (z-score),[35],1.33
same,glycan array binding signal (z-score),[36],-1.48
same,glycan array binding signal (z-score),Neu5Ac(a2-8)Neu5Ac,0.246
same,glycan array binding signal (z-score),[37],-0.377
same,glycan array binding signal (z-score),[38],0.422
